The source of these data is ChEMBL document CHEMBL3988442, “University of Dundee, Small-Polar-MMV Screening Library” (2021).

In all, about 48,000 compounds went through this assay and about 13,000 (27%) showed an effect of 50% or more. Some of the results follow.

The assay has as its system Wolbachia pipientis. The assay can be described thus: Anti-Wolbachia Cell-Based Screen. Particulars: 5 µM. On the set-up: scale not given: in the data most compounds retested in dose-response had high values. The format is functional.
For the molecule `CCN1CCC(CNC(=O)Nc2cccnc2OC)CC1`, the “Percent Effect” value is given as 15.3%. For `O=C(c1ccncc1)N1CCn2c(nnc2-c2ccccc2)C1` the value was -8.4%. For `NCC1Cc2cc(-c3cncc(C(=O)N4CCOCC4)n3)cc(Cl)c2O1` (stereo not given) the value was -2.851%; for `CC(C)CC(NC(=O)CN(C)c1cnccn1)c1cccs1` (stereo not given), 9.121%. Turning to `CS(=O)(=O)CCCC(=O)Nc1cc(Cl)c(Cl)cn1`, the “Percent Effect” value is on record as 1.598%. For `CN(Cc1ccco1)C1COC2(CCN(Cc3nccs3)CC2)C1.O=C(O)C(F)(F)F.O=C(O)C(F)(F)F` (stereo not given) the value was 98.22%; for `CC(NCc1cccc(COC2CCCC2)c1)c1cnn(C)c1` (stereo not given), 126.5%; for `Brc1ccc(CNCc2nnc3n2CCC3)s1.Cl`, 7.308%. For `CN(CCCOc1ccccc1)S(=O)(=O)N1CCOCC1` the value was 2.231%. Turning to `CC(=O)c1cccc(NC(=O)CN2CCCCC2C(=O)N2CCCC2)c1` (stereo not given), the “Percent Effect” value came to -9.292%. For `CN1CC(Oc2ccc(Cl)cc2)=NC(SCC(=O)c2ccccc2)=N1` the value was 11.49%; for `Cc1cc2nc(CO[C@H]3CN(C)C[C@H]3F)[nH]c2cc1C`, -14.61%. For `Cn1nnnc1SCCNC(=O)C1CCN(C(=O)C2CCCC2)CC1` the value was 4.852%; for `Cc1cc(CNC(=O)CCc2c(C)nc3cc(O)nn3c2C)no1`, 92.65%. For `Cc1ccccc1-c1cc(C(=O)N2CCn3c(C)nnc3C2)[nH]n1` the value was -2.104%; for `Cc1cc(=O)n(CCNS(=O)(=O)c2ccccc2)cn1`, 113.1%; for `CN1CCN(C(=O)NCCNc2ncccn2)Cc2ccccc21`, 4.872%. For the molecule `CC(O)c1cn(CC2CCN(C(=O)CN3CCCC3=O)CC2)nn1` (stereo not given), the “Percent Effect” value is on record as -6.496%.

`Cc1ccc(CN2C[C@@H]3[C@@H](C(=O)NCC(C)C)CCS(=O)(=O)[C@@H]3C2)cc1.O=C(O)C(F)(F)F`: the “Percent Effect” value came to 114.4%. For `CN(CCN1CCOCC1)C(=O)CCc1ccc(C(F)(F)F)cc1` the value was -5.006%; for `CCC(=O)N1CCC(c2nnc(Cn3cccn3)n2C2CC2)CC1`, 6.186%; for `N#CCCN1CCN(S(=O)(=O)c2ccc(Cl)s2)CC1`, 101.8%. For `Cc1nc(C)n(CC2CCCCN2CCC(=O)Nc2cc(C)on2)n1` (stereo not given) the value was 5.676%.

Take `COc1ccc(S(=O)(=O)C(F)(F)F)cc1NC(=O)CSCC#N`: the “Percent Effect” value was 5.684%. Turning to `CNC(=O)CN(C)S(=O)(=O)c1c(Br)cc2[nH]c(=O)oc2c1Cl`, the “Percent Effect” value is on record as -6.435%. For `CCS(=O)(=O)NC[C@]12COC[C@H]1CN(CCc1ccccc1)C2.O=C(O)C(F)(F)F` the value was -14.92%. For `COc1c(C2CCCN2c2ncnc3ccsc23)c(C)nn1C` (stereo not given) the value was 5.005%; for `O=C(c1cncc(N2CCC3(CC2)NCCNC3=O)n1)N1CCCCC1`, -23.93%; for `Cc1cnccc1N1CCCN(C(=O)CCn2ccnc2C)CC1`, -14.43%. For `Cn1ccc2c(C(=O)N3CCC4(CCOC4)C3)cccc21` (stereo not given) the value was -11.85%; for `Cc1ccoc1C(=O)N1Cc2c(Cn3ccnc3)nn(C)c2C1.O=C(O)C(F)(F)F`, 12.61%; for `Cc1nccn1C1CCCN(C(=O)c2ccc(N(C)C)nc2)C1` (stereo not given), -2.779%. For the molecule `O=S(=O)(NCCc1c[nH]c2ccc(F)cc12)C1CCOCC1`, the “Percent Effect” value was -14.21%. For `O=C(NCc1ccccc1)N1CCC2(CC(=O)N(c3ccsc3)C2)C1` (stereo not given) the value was -8.501%; for `O=C(c1ccc2nccnc2c1)N1C[C@@H](CN2CCCC2)[C@@H](CO)C1`, -11.65%; for `CC(=O)Nc1nc(C2CCN(C(=O)C3CCC3)CC2)cs1`, 103.4%.

With `CC(=O)N1CCOC[C@H](OCC(=O)N(C)C)C1`, the “Percent Effect” value turned out to be -10.39%. For `CC(=O)N1CCC(c2cc(C(F)(F)F)nc3nccn23)CC1` the value was 113.6%. For `CC(C)(C)n1nc(C(=O)NCC2(C(N)=O)CCOCC2)cc1C1CC1` the value was 8.942%. For `Cc1cc(N2CCCN(C(=O)Cc3cc(F)cc(F)c3)CC2)ccn1` the value was -40.46%; for `O=C(NCCO)Nc1cnc2cc(Cl)ccc2c1O`, 99.99%; for `Cc1cccc(CN2C[C@@H]3CN(C(=O)c4ccnnc4)C[C@@H]3C2=O)c1`, -7.292%.

As for `O=C1NCCN(Cc2ccccc2)C1CC(=O)N1CCc2n[nH]cc2C1` (stereo not given), the “Percent Effect” value is on record as -21.59%. For `CCn1cc(N)c(C(=O)NCc2cnn(C)c2)n1` the value was -9.614%; for `Cc1cccnc1CNc1ccc(C(=O)N2CCc3ccccc32)cn1`, 0%. As to `CCc1nc(C)c(CN2CCOC(Cc3ccccc3Cl)C2)[nH]1` (stereo not given), the “Percent Effect” value was 16.37%. For `Cc1cc(S(C)(=O)=O)c(C)c(S(=O)(=O)NC2CCCC2)c1` the value was 3.251%; for `CCCN(Cc1ccc(C#N)cc1)Cc1nnsc1Cl`, 8.987%. As for `Cc1cnccc1CN(C)Cc1c[nH]nc1-c1ccc(F)cc1F`, the “Percent Effect” value is listed as -6.627%.

With `CCN1CCCC1CNCc1cc2cc(OC)ccc2[nH]c1=O` (stereo not given), the “Percent Effect” value was found to be 59.94%. For `O=C(O)c1cncc(Cc2ccc(F)cc2)c1` the value was 214.7%. For `CCN1CC(CN(C)Cc2nc(-c3ccc(F)cc3)oc2C)CC1=O` (stereo not given) the value was 117.1%. For `CCc1cccc(NC(=O)NC2CCc3nc(C)nn3C2)c1` (stereo not given) the value was -9.583%; for `CCNC(=O)C1(Cc2cc(-c3ccccc3)no2)CCCN(C)C1` (stereo not given), 76.81%.

Turning to `CCC(NC(=O)c1ccco1)c1ccccc1OCC(=O)N1CCCC1` (stereo not given), the “Percent Effect” value is 7.206%. For `Cc1nc(CN2CCN(C(C)C(=O)NC3CCCC3)CC2)cs1` (stereo not given) the value was -11.13%; for `O=C1NCCCCC1NC(=O)C1(c2cccc(C(F)(F)F)c2)CC1` (stereo not given), -27.01%; for `C1CC(CN2C[C@@H]3C[C@@H](c4nnc(C5CC5)o4)O[C@@H]3C2)CCO1`, 101.2%. For `O=C(CCC1CCCO1)N1CCc2nc(-c3cnccn3)nc(O)c2C1` (stereo not given) the value was 116.1%; for `Cc1occc1C(=O)N1C[C@@H]2OCCN(c3ncccn3)[C@@H]2C1.O=C(O)C(F)(F)F`, 117.5%; for `O=C(C1=CCCCC1)N1CCC2(CC1)COC(COc1ccccn1)C2.O=C(O)C(F)(F)F` (stereo not given), -10.4%. For `O=C(NCc1cccnc1)c1nc2c(s1)CCCN2C(=O)C1CC1.O=C(O)C(F)(F)F` the value was 105.9%; for `CC(=O)N1CCN(C(=O)C(C)n2cncn2)CC1` (stereo not given), 5.614%. For the molecule `Cc1cccc(CN2Cc3[nH]nc(COCC4CC4)c3C2)n1.O=C(O)C(F)(F)F`, the “Percent Effect” value is reported as -6.126%. For `CN(C)C(=O)c1ccc(OC2CCCC2)cc1` the value was 1.251%.
